Measurements: PubChem BioAssay AID493166 (National Center for Advancing Translational Sciences (NCATS), 2011)
Calls of active or inactive are those of the source. Calls follow the shape of the dose curve; as a rule, active = well fitted curve in the direction sought with a large enough effect; inactive = no such curve, though single readings can be large or run the other way.

Assay: Retest of LOPAC molecules that induce DNA re-replication in MCF 10A normal breast cells.
Excerpt: NIH Molecular Libraries Probe Production Network [MLPCN] NIH Chemical Genomics Center [NCGC] MLPCN Grant: Fast Track K99 CA136555 Assay Provider: Melvin DePamphilis, NICHD, NIH Assay Overview Eukaryotic cells normally restrict genome duplication to once per cell division. When this process is aberrant, DNA re-replication occurs when cells reinitiate DNA replication before the first round of replication is complete. DNA re-replication induces the DNA damage response, arrests cell proliferation, and triggers apoptosis. The cell cycle components cyclin A, Cdt-1, Cdc6 and geminin are critical regulators of this process and their misregulation results in DNA re-replication in normal and cancer cells. To identify compounds that induce re-replication in normal cells, an image-based assay was used to measure DNA content of nuclei, as detected by the fluorescent DNA binding dye, Hoechst. Cell nuclei were imaged by a fluorescence scanning plate imager and compounds that induce DNA re-replication were identified by the increase of nuclei with elevated fluorescence intensity.
Assay Protocol Summary For screening, 250 cells in 5 uL/well were dispensed into black clear 1536-well plates (Aurora) using a solenoid-based dispenser. Following transfer of 23 nL compound or DMSO vehicle by a pin tool, the plates were incubated 48 hr at 37 C and 5% CO2. After addition of 1 uL/well Hoescht stain, the plates were incubated 40 min at 37 C, 5% CO2 and total intensity of fluorescent objects (nuclei) were enumerated by an Acumen Explorer Ex3 (TTP LabTech) fluorescence scanning plate imager (405 nm excitation, 500-530 nm emission). Keywords: NIH Roadmap, MLPCN, MLI, MLSMR, qHTS, NCGC, DNA replication, cancer

Row | SMILES | Potency
1 | C[C@@H](Oc1ccc(Oc2cnc3ccc(Cl)cc3n2)cc1)C(=O)O | inactive
2 | COc1cc2c(cc1O)CC[C@@H]1[C@@H]2CC[C@]2(C)[C@@H](O)CC[C@@H]12 | 4.76 µM (active)
3 | CCCCCCN(CCCCCC)C(=O)Cc1c(-c2ccc(F)cc2)[nH]c2ccccc12 | inactive
4 | CC(=O)O[C@H]1C(=O)[C@@]2(C)C([C@H](OC(=O)c3ccccc3)[C@]3(O)C[C@H](OC(=O)[C@H](O)[C@@H](NC(=O)c4ccccc4)c4ccccc4)C(C)=C1C3(C)C)[C@]1(OC(C)=O)CO[C@@H]1C[C@@H]2O (stereo not given in full) | 0.0534 µM (active)
5 | O=c1cc(-c2ccccc2)[nH]c2nc(Cl)ccc12 | 5.34 µM (active)
